# Assay outcomes as filed in PubChem BioAssay.
# PABP polyA inh – PABP-poly(A) binding inhibition; P11940; PABP-poly(A) RNA binding, fluorescence polarization; calls only at 35 µM; actives 1% (n = 290,000);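 further: calls also rest on retests at 20 µM and on dose response follow-up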
# PERK inhibitor – blocks human PERK kinase | Q9NZJ5 | CHO PERK-DD fusion, SEAP luminescence translation reporter | inhibition, % at 5.6 µM | actives 0.17% (n = 220,000) | AID 1416;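 active means inhibition above the mean inhibition of all tested compounds plus 3 SD, set separately per screening campaign, cut at about 2.9% in these data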;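 further: PERK kinase domain activated by AP20187 dimerizer at 100 nM; 0% = DMSO with dimerizer and 100% = rapamycin at 8.4 µM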
# eIF4E 4G PPI – inhibitors of eIF4E and eIF4G interaction in translation initiation; P63073+Q04637; TR-FRET eIF4E-eIF4GI(517-606) binding, 2 h; inhibition, % at 21.7 µM; actives 0.37% (n = 220,000);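 active means inhibition above about 30%, limit read from the data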;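 further: 0% = full FRET control wells and 100% = background wells lacking eIF4GI fragment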
# eIF4H inh – inhibitors of RNA binding by human eIF4H | eIF4H fluorescence polarization binding assay | inhibition, % at 35 µM | actives 0.94% (n = 290,000) | AID 2012;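 further: calls also rest on retests at 20 µM and on dose response follow-up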
# MLLE-PAM2 inh – inhibitors of microRNA-mediated deadenylation, human PABP1 MLLE binding | P11940 | GST-MLLE / FITC-PAM2 fluorescence polarization | inhibition, % at 20 µM | actives 0.36% (n = 360,000) | AID 588489; in the data active means inhibition above about 35%, passing the limit was not always enough;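 further: plate controls were DMSO wells with GST-MLLE for no effect and wells lacking GST-MLLE protein for full effect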
# Starred values were filed as active, the others as inactive; i = inactive; ? = inconclusive; / = no result given; + = active, no number; [ ] = another dose, or the depositor's remark. Sampled rows, rich in hits. Any-hit rate of the full collection: about 1.6%. Unless noted, how the calls were made is not given here.
SMILES,PABP polyA inh,PERK inhibitor,eIF4E 4G PPI,eIF4H inh,MLLE-PAM2 inh
CN(C)S(=O)(=O)c1cccc(-c2nn(-c3ccccc3)cc2/C=C2\SC(=S)NC2=O)c1,+,0.4,17.1,?,-82.4
CCC1CCC2(CC1)NC(=O)N(CC(=O)N1CCc3ccccc31)C2=O (centres undefined),/,/,/,/,-9.7
CN1CCc2c(sc3nc(SCC(N)=O)n(-c4ccccc4)c(=O)c23)C1,+,-0.5,-1.4,121.8*,-40.9
Brc1ccc(-c2nn3c(-c4ccco4)nnc3s2)o1,+,0.3,-21.7,66.2*,18.1
CC(OC(=O)Cc1c(F)cccc1Cl)C(=O)NC1(C#N)CCCCC1 (centres undefined),/,/,/,/,9.9
CCC(=O)c1ccc(OCC(=O)OCC(=O)N(CCC#N)c2ccc3c(c2)OCCO3)cc1,/,/,/,/,-8.9
CCc1ccc(/C=C2\Oc3c(ccc(O)c3CN3CCN(CCO)CC3)C2=O)cc1,?,-1.2,72.3*,?,-12.0
O=C(O)c1ccc(-c2ccc(/C=c3/sc4nc5ccccc5n4c3=O)o2)cc1Cl,+,/,/,78.3,-70.0
COc1ccc(CN2CCCC(C(=O)c3cccc(OC(C)C)c3)C2)cc1Cn1cccn1 (centres undefined),i,0.1,-0.1,13.4,-3.3
CCCCN1CCc2[nH]c(=S)[nH]c(=O)c2C1,i,0.9,4.0,-5.4,48.7*
Cc1csc(NC(=O)c2ccc(C(=O)Nc3nc(C)cs3)cc2)n1,+,-0.1,3.6,?,/
O=c1c2ccccc2sn1-c1ccc(S(=O)(=O)N2CCCCC2)cc1,/,0.6,/,/,10.6
CN(C1CCCCC1)S(=O)(=O)c1ccc2c(c1)c(=O)c(C(=O)O)cn2C,/,/,/,/,-8.2
O=C(CNC(=O)c1nn(Cc2ccccc2)c(=O)c2ccccc12)Nc1ccc(F)c(F)c1F,/,/,/,/,8.4
C[C@H](CO)N1C[C@H](C)[C@@H](CN(C)S(=O)(=O)c2cccs2)Oc2ccc(NS(=O)(=O)c3ccc(F)cc3)cc2C1=O,/,/,/,/,1.0
CC1CC(C)(C)NC(=S)N1CCCC(=O)Nc1ccc(Cl)cc1 (centres undefined),+,0.4,1.6,+,-93.1
COc1ccc2cc(C(c3nnnn3C(C)(C)C)N3CCc4ccccc4C3)c(=O)[nH]c2c1 (centres undefined),i,-1.1,2.1,-4.1,/
CCN(CC(=O)Nc1c(F)cccc1F)C(=O)Cc1ccc2c(c1)CCC2,/,/,/,/,40.7*
C[C@H](NC(=O)c1nc[nH]c1C(=O)N(C)CCO)c1ccccc1,/,/,/,/,9.4
O=C(CSc1nnc2c3ccccc3c3ccccc3c2n1)Nc1ccccc1,i,1.2,-27.1,0.3,/
CC(C)c1ccc(NC(=O)CCCN2C(=S)NC(C)(C)CC2C)cc1 (centres undefined),i,-0.4,-2.0,-5.5,-85.5
O=C(CN1CCCC1)Nc1sc2c(c1C(=O)Nc1ccc(Br)cc1)CCC2,i,/,/,7.2,-2.3
O=S(=O)(NC(=S)NC1CCCCC1)c1ccccc1,i,-0.3,-2.9,-1.1,37.4*
CCCCC[C@H](O)/C=C/[C@@H]1[C@@H](C/C=C\CCCC(=O)OC)[C@@H](O)C[C@H]1O,i,1.4,88.2*,-18.0,-4.1
Cc1cc(O)c(C2=Nc3ccccc3SC(c3ccc(Cl)cc3)C2)c(=O)o1 (centres undefined),i,0.8,-0.1,-3.9,27.4
SMILES,PABP polyA inh,PERK inhibitor,eIF4E 4G PPI,eIF4H inh,MLLE-PAM2 inh
CCN(CC(=O)Nc1c(F)cccc1F)C(=O)CNC(=O)c1ccc2ccccc2c1,/,/,/,/,2.4
O=C(O)COc1ccc(/C=N/NC(=O)c2cccc3ccccc23)cc1,i,/,/,-14.8,-1.5
Cc1cccc(NC(=O)CN2C(=O)S/C(=C\c3ccc(-c4cccc(C(=O)O)c4C)o3)C2=O)c1,i,0.8,2.2,91.5*,/
CC1(c2ccc3noc(-c4ccccc4)c3c2)OCCO1,i,-0.2,-2.1,-1.8,-7.4
Cc1cccc(NC(=O)CCN2CCCC(C)C2)c1 (centres undefined),i,/,/,-5.4,-5.8
CCOC(=O)NC(=O)/C(C#N)=C/c1ccc(N(C)C)cc1,+,1.0,1.9,76.7,-139.2
COc1cccc(C(C)(O)c2nc(-c3ccc(S(C)(=O)=O)cc3)cs2)c1 (centres undefined),/,/,/,/,-25.0
Cc1ccccc1NC(=O)NCCCN1CCCC1,i,3.5*,-7.0,-7.2,-7.1
